In PubChem BioAssay (EPA / NIEHS):
More than one record can exist for a structure, and the calls need not agree. Active and inactive are the calls of the source. Rule for the calls: active = hit-call score of the fitted dose curve at least 0.9, where 1 is the maximum; inactive = score below 0.9.

Key:
[1] = BSK_CASM3C_SRB: Viability Assessment in the BioMAP Diversity Plus: CASM3C Assay (AID 2283050); settings: primary human coronary artery smooth muscle cells;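 note: total protein by SRB staining as cytotoxicity measure in parallel cultures; cells exposed to compound for 24 h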
[2] = read-out: Thrombomodulin, THBD (gene 7056); assay: BSK_CASM3C_Thrombomodulin: BioMAP Diversity Plus: CASM3C Assay for Thrombomodulin Biomarker Activity (AID 2283051); settings: primary human coronary artery smooth muscle cells; actives raise or lower the signal;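 note: thrombomodulin protein level measured by ELISA 24 h after dosing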
[3] = read-out: Tissue Factor, F3 (gene 2152); assay: BSK_CASM3C_TissueFactor: BioMAP Diversity Plus: CASM3C Assay for Tissue Factor Biomarker Activity (AID 2283052); settings: primary human coronary artery smooth muscle cells; actives raise or lower the signal;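 note: cell surface tissue factor protein level read by ELISA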
[4] = read-out: Interferon-gamma inducible Protein 10 (IP10), CXCL10 (gene 3627); assay: BSK_hDFCGF_IP10: BioMAP Diversity Plus: hDFCGF Assay for Interferon-gamma inducible Protein 10 (IP10) Biomarker Activity (AID 2283053); settings: primary human foreskin fibroblasts; actives raise or lower the signal
Summary of the method: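 Chemical-treated human skin fibroblasts (primary) were sampled at 24 h for IP-10 by ELISA. Both increases and decreases relative to DMSO were scored.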

[5] = read-out: Urokinase-type plasminogen activator receptor (uPAR), PLAUR (gene 5329); assay: BSK_CASM3C_uPAR: BioMAP Diversity Plus: CASM3C Assay for Urokinase-type plasminogen activator receptor (uPAR) Biomarker Activity (AID 2283054); settings: primary human coronary artery smooth muscle cells; actives raise or lower the signal;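 note: cell-surface uPAR protein level quantified by ELISA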
[6] = read-out: Vascular cell adhesion molecule 1 (VCAM1), VCAM1 (gene 7412); assay: BSK_CASM3C_VCAM1: BioMAP Diversity Plus: CASM3C Assay for Vascular cell adhesion molecule 1 (VCAM1) Biomarker Activity (AID 2283055); settings: primary human coronary artery smooth muscle cells; actives raise or lower the signal;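 note: VCAM-1 protein level quantified by ELISA on the cells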
[7] = read-out: Collagen III, COL3A1 (gene 1281); assay: BSK_hDFCGF_CollagenIII: BioMAP Diversity Plus: hDFCGF Assay for Collagen III Biomarker Activity (AID 2283056); settings: primary human foreskin fibroblasts; actives raise or lower the signal
Summary of the method: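 ELISA read-out of collagen III from human skin fibroblast cultures sampled 24 h post-dosing. Values were derived by bidirectional fitting relative to the DMSO vehicle control.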

[8] = read-out: Epidermal growth factor receptor (EGFR), EGFR (gene 1956); assay: BSK_hDFCGF_EGFR: BioMAP Diversity Plus: hDFCGF Assay for Epidermal growth factor receptor (EGFR) Biomarker Activity (AID 2283057); settings: primary human foreskin fibroblasts; actives raise or lower the signal
Summary of the method: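 Cell-based multiplexed assay in primary human foreskin fibroblasts. EGFR is read by ELISA 24 h after treatment and compared with DMSO controls.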

[9] = read-out: Interleukin-8 (IL8), CXCL8 (gene 3576); assay: BSK_hDFCGF_IL8: BioMAP Diversity Plus: hDFCGF Assay for Interleukin-8 (IL8) Biomarker Activity (AID 2283058); settings: primary human foreskin fibroblasts; actives raise or lower the signal
Summary of the method: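 Cells used are human skin primary fibroblasts. Chemical is added, cultures run 24 h, then IL-8 is quantified by ELISA, and gain or loss versus DMSO control is fitted in both directions.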

[10] = BSK_hDFCGF_Proliferation: Cell Proliferation Assessment in the BioMAP Diversity Plus: hDFCGF Assay (AID 2283059); settings: primary human foreskin fibroblasts;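 note: curves fitted for both rise and fall of signal versus DMSO baseline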
Summary of the method: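 Total protein read at 560 nm after 0.1% SRB staining of TCA-fixed human skin fibroblasts, […]. Activity is fitted in both directions relative to DMSO as baseline.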

Measured: AC50

CCOc1nc(F)cc2nc(S(=O)(=O)Nc3c(Cl)cccc3Cl)nn12
inactive: [1] | [2] | [3] | [4] | [5] | [6] | [7] | [8] | [9] | [10]

O=C(Nc1ccccc1-c1ccc(Cl)cc1)c1cccnc1Cl
inactive: [1] | [2] | [3] | [5] | [6] | [7] | [8] | [9] | [10]

CCCCOCN(C(=O)CCl)c1c(CC)cccc1CC
active: [1] 31.4 µM | [2] 5.46 µM | [5] 29.3 µM | [6] 24.2 µM | [7] 12.2 µM | [8] 33.3 µM | [9] 31.4 µM | [10] 15.2 µM
inactive: [3]

COC(=O)NS(=O)(=O)c1ccc(N)cc1
inactive: [1] | [2] | [3] | [5] | [6] | [7] | [8] | [9] | [10]

CC(C)N1C(=O)N(c2ccccc2)CSC1=NC(C)(C)C
active: [2] 27.3 µM | [7] 26.7 µM | [10] 32 µM
inactive: [1] | [3] | [5] | [6] | [8] | [9]

CCNC(=O)NC(=O)C(C#N)=NOC
inactive: [1] | [3] | [5] | [6] | [7] | [8] | [9] | [10]
active: [2] 15.9 µM

COCC(C)N(C(=O)CCl)c1c(C)csc1C (stereo not drawn)
inactive: [1] | [2] | [3] | [5] | [6] | [7] | [8] | [9] | [10]
active: [10] 14.3 µM

CCN(CC)C(=O)C(C)Oc1cccc2ccccc12 (stereo not drawn)
active: [2] 0.148 µM | [7] 0.148 µM
inactive: [1] | [3] | [5] | [6] | [8] | [9] | [10]

Cc1nc(N(C)C)nc(OC(=O)N(C)C)c1C
inactive: [1] | [2] | [3] | [5] | [6] | [7] | [8] | [9] | [10]
